# uPA generation: inhibitors of cell surface uPA generation; actives 0.31% (n = 330,000); Potency, µM (titrated, usually from 38.3 µM), for the others: at the top dose activity change, negative = inhibition, usual class: inhibitors; cell surface uPA generation assay, qHTS; active = well fitted inhibition curve with a large enough effect; inconclusive = small, poorly fitted or top-dose-only effect; inactive = no such curve, though single readings can be large or run the other way; tested in mouse RAW 264.7 cells; also: potency is read from the fitted curve at half-maximal effect; % is scaled to controls: 0 for no effect and ±100 for the full control effect; nearly all actives have a fitted effect of over 55% in size
# MmCpn inh: inhibitors of Methanococcus maripaludis chaperonin TRiC (MmCpn). actives 0.031% (n = 330,000). purified Mm-Cpn ATPase, ADP Transcreener TR-FRET. Potency, µM (highest dose often 76.9 µM), inactives show at the highest dose activity, negative = inhibition, hits mostly inhibitors; also: potency is read from the fitted curve at half-maximal effect; % is scaled to controls: 0 for no effect and ±100 for the full control effect; nearly all actives have a fitted effect of over 80% in size
#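 TR-FRET (320 nm excitation; 590 and 665 nm emission) reports ADP made from 10 uM ATP by 25 nM enzyme; compounds were preincubated 10 min, reaction run 30 min, both at 37°C.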
# CCT chaperon mod: modulators of cytosolic chaperonin (CCT/TRiC) activity; purified chaperonin ATPase assay, HTRF ADP detection, 30 min; activity change, % (no concentration beside the values), hits read low; actives 0.3% (n = 360,000); AID 651819; in the data active = activity change below about -30%; also: % is scaled to controls: 0 for no effect and ±100 for the full control effect
#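 We incubate TRiC, 40 or 20 nM final, with library compounds at 76 uM and 10 uM ATP for 30 min at 37 °C. ADP formed is detected with Transcreener HTRF reagents after 30 min at room temperature.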
# GLP1R ag: agonists of human GLP-1 receptor | HEK293 GLP-1R CRE-luciferase, luminescence, 4-6 h; cells express a hypersensitive GLP-1R form | Potency, µM (top dose mostly 45.6 µM), for inactives: at the top dose activation, actives largely listed as activators | actives 0.007% (n = 380,000) | AID 624172; also: potency is read from the fitted curve at half-maximal effect; % of control where 0% means no effect
# Target sequence (P43220 whole entry, looked up): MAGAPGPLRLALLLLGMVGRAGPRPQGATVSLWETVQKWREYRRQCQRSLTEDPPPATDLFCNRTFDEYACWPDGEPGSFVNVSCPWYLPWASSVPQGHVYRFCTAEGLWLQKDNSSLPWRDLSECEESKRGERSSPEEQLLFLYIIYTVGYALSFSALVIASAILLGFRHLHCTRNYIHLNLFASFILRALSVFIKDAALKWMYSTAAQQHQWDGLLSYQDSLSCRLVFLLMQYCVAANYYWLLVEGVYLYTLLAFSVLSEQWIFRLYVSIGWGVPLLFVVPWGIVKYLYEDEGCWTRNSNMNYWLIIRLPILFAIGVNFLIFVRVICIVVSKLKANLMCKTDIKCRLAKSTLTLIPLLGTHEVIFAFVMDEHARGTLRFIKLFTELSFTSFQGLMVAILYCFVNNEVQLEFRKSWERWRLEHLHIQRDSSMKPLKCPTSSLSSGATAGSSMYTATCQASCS
# HEK293 tox: cytotoxicity counter-screen for GLP-1 receptor inverse agonists; Potency, µM (titrated, usually from 38.3 µM), for inactives: at the top dose activity change, negative = inhibition, actives largely listed as inhibitors; actives 0.13% (n = 410,000); HEK293 cAMP-luciferase reporter cells, luminescence, 24 h;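 also: loss of luciferase light is scored as toxicity; potency is read from the fitted curve at half-maximal effect; % is scaled to controls: 0 for no effect and ±100 for the full control effect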
#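 A 23 nL compound transfer followed 12 hours of cell culture at 37 deg C; exposure then lasted 24 hr. Luciferase assay detection reagent was dispensed and plates read for luminescence after a 12 min room-temperature wait.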
# GLP1R inv ag: acts as inverse agonist at human GLP-1 receptor | P43220 | HEK293 GLP-1R CRE-luciferase, luminescence, 24 h; GLP-1R form is constitutively active | Potency, µM (highest dose often 38.3 µM), without a hit: at the highest dose activity change, negative = inhibition, most hits filed as inhibitors | actives 1.6% (n = 410,000); also: potency is read from the fitted curve at half-maximal effect; % is scaled to controls: 0 for no effect and ±100 for the full control effect; nearly all actives have a fitted effect of over 55% in size
#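 Readout was luciferase luminescence, measured 12 min after detection reagent at room temperature. Beforehand, GLP-1R reporter HEK293 cells had sat 12 h, then received compounds for 24 hr at 37 deg C.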
# The depositor's hits bear a star; ? = inconclusive; · = no result given. Hits are enriched below; roughly 2.2% of the tested compounds scored in any of these assays. Unless noted, calls follow the shape of the dose curve; as a rule, active = well fitted curve in the direction sought with a large enough effect; inconclusive = small, poorly fitted or top-dose-only effect, or another doubt; inactive = no such curve, though single readings can be large; an effect the other way counts as inactive or inconclusive.
SMILES,uPA generation,MmCpn inh,CCT chaperon mod,GLP1R ag,HEK293 tox,GLP1R inv ag
COc1ccc(Cn2c(C3CCCCC3)nc3c(c(=O)c4ccccc4n3C)c2=O)cc1,-1%,1%,0,2%,-21%,-18%
CCC(C)c1ccc(NC(=S)NCCn2cc(Cl)cn2)cc1 (stereo not drawn),·,-2%,-39*,15%,?,?
CCc1ccc(CN2C(=O)c3ccccc3C2C(=O)NCCc2ccc(OC)c(OC)c2)cc1 (stereo not drawn),·,·,·,·,8%,-1%
CCC(C(=O)Nc1cc(F)ccc1F)n1nc(C)c2c(C)n(-c3ccc(C)cc3)nc2c1=O (stereo not drawn),?,-1%,-1,4%,-8%,10µM*
CCc1nnc(NC(=O)CCC(=O)N2CCN(Cc3ccccc3)CC2)s1,5%,0%,-93*,-7%,10%,-1%
COc1cc(OC)c(NC(=O)N2CCC(CN3CCCC3)CC2)cc1Cl,·,·,·,·,3%,3%
Cc1ccc(S(=O)(=O)N2CCCCC2CCNC(=O)C(=O)NCc2ccco2)cc1 (stereo not drawn),-19%,-1%,0,13%,-23%,?
CC(C)Cn1cc(NC(=O)NCc2cccc(Cl)c2)c2ccccc2c1=O,·,·,·,3%,-3%,-5%
CNc1ccccc1C(C)(C)c1cc(-c2cc(C)cc(C)c2)no1,3%,-1%,-1,0%,12%,?
Cc1ccc(S(=O)(=O)c2ncccc2[N+](=O)[O-])cc1,4µM*,1%,-2,-4%,?,?
CC(C)(C)c1csc(NC(=O)c2ccc(Cl)s2)n1,-7%,-5%,0,-2%,-4%,2.8µM*
COc1cccc(C(=O)Nc2nnc(C(C)C)s2)c1,-7%,-1%,-2,-11%,7%,11µM*
CCOc1ccccc1NC(=O)c1c(NCc2cccs2)sc2c1CCCCC2,·,·,·,·,-15%,13µM*
Cc1ccccc1NC(=O)CSc1nc2ccc(NC(=O)c3ccccc3)cc2s1,·,·,·,·,-16%,?
O=C(Nc1cccc(O)c1)c1cc(-c2ccc3c(c2)OCO3)on1,-17%,2%,1,-7%,-9%,10µM*
CCO[C@@H]1OC(C(=O)NCc2nc3ccccc3[nH]2)=C[C@H](C(C)(C)C)[C@H]1CCCO,?,·,1,15%,-13%,?
Cc1ccc(-c2cc(C(F)(F)F)nc(SCC(=O)c3cccc([N+](=O)[O-])c3)n2)cc1,13%,-1%,-2,-3%,62%,5.6µM*
CCOc1ccc(C(C(=O)NC2CCCC2)N(CCCO)C(=O)c2ccc(-c3ccccc3)[nH]2)cc1 (stereo not drawn),-2%,-1%,0,-6%,5%,13µM*
O=C(/C=C/c1ccc2c(c1)OCO2)NCCSCc1c(Cl)cccc1Cl,-2%,-3%,-1,-1%,0%,10µM*
CC(=O)Nc1ccc2c(c1)CCc1ccccc1-2,-5%,0%,0,9%,-2%,?
CNc1ccccc1C(C)(C)c1cc(-c2cccc(OC)c2)no1,-6%,0%,-6,7%,-11%,7.1µM*
CC1CCc2c(sc(NC(=O)C3=COCCO3)c2C(N)=O)C1 (stereo not drawn),7.9µM*,-6%,4,7%,0%,19%
COc1cccc(NC(=O)CSc2nc(=O)n(Cc3cccnc3)c3c2CCC3)c1,·,·,·,·,-7%,3%
CCN(CC)S(=O)(=O)c1ccc(N/N=C/c2ccc(O)cc2)nc1,-15%,0%,0,7%,-8%,8%
Cc1ccc(CN(C)C(=O)c2ccccc2Sc2ccccc2C#N)cc1,-1%,-1%,-1,6%,2%,10µM*
CCCC(=O)Nc1nnc(SCC)s1,-4%,-2%,1,1%,2%,2%
Cc1cc(C)n2nc(N)c(N=Nc3ccccc3)c2n1,1%,-3%,1,16%,10µM*,-7%

# Screening results: PubChem, National Center for Advancing Translational Sciences (NCATS)
